Measurements from PubChem BioAssay AID1868 (National Center for Advancing Translational Sciences (NCATS), 2009).
Screen size: about 270,000 compounds; about 20 (0.007%) were called active. Only a sample is shown. A number with no mark means an inactive call. The call rests on the fitted dose curve; in most records, active means well fitted inhibition curve with a large enough effect; inconclusive means small, poorly fitted or top-dose-only effect, or effect the other way; inactive means flat fitted curve, though single readings scatter.
On the % scale 0 is the no-effect control and ±100 the full control effect.

The compounds below were run against Galactokinase (Homo sapiens) (UniProt P51570) (assay: qHTS Assay for Inhibitors of Human Galactokinase (GALK)). Conditions: Purified GALK, Kinase-Glo residual ATP luminescence; series mostly up to 57.5 µM; activity change, negative = inhibition: at the top concentration.
Chain of Galactokinase (Homo sapiens) (P51570 whole entry, looked up): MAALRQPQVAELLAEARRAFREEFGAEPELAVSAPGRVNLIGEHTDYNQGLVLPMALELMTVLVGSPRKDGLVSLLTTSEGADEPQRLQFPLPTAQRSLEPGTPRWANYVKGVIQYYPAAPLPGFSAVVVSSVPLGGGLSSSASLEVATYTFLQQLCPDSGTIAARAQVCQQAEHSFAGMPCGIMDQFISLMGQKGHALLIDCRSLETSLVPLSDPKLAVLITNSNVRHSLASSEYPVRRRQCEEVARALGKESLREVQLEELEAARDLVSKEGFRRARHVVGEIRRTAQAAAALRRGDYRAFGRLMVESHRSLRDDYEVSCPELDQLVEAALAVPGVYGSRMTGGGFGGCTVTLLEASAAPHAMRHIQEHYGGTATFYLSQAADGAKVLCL
Source text: NIH Molecular Libraries Probe Production Centers Network [MLPCN] NIH Chemical Genomics Center [NCGC] MLPCN Grant: R03 MH085689-01 Assay Submitter (PI): Kent Lai (University of Utah School of Medicine, 50 N Mario Capecchi Drive, Salt Lake City, UT 84132) NCGC Assay Overview: Inherited deficiency of galactose-1-phosphate uridyltransferase (GALT) can result in a potentially lethal disorder called Classic Galactosemia (OMIM 230400). Several lines of evidence indicate that an elevated level of galactose-1-phosphate (gal-1-p), the product of galactokinase (GALK), is a major, if not sole, pathogenic mechanism in patients with classic galactosemia. Therefore, finding inhibitors of GALK is a potential novel therapy for this inherent metabolic disease and is the long term goal of this project. GALK (provided by the assay submitter) was assayed using ATP and D-(+)-Galactose (Sigma-Aldrich cat# G0750) as substrates. Promega Kinase-Glo Plus (cat# V3774) technology was used to detect the residual ATP following kinetic reaction. Briefly, the Kinase-Glo Plus contains Ultra-Glo [2] luciferase and D-luciferin which generates a bioluminescence signal from the remaining ATP.
NCGC Assay Protocol Summary: Three uL/well of ATP-buffer solution (35 uM ATP, 20mM HEPES pH8.0, 5 mM MgCl2, 60 mM NaCl, 1 mM DTT, 0.01% BSA final concentration) was dispensed into 1536-well, assay plates (Greiner, solid white medium-binding plates) with Aurora Discovery BioRAPTR Flying Reagent Dispenser (FRD; Beckton-Dickenson). Compound solution (23 nL) was transferred to the assay plate using the Kalypsys 1536-pin tool. One uL/well GALK-galactose solution (5 nM GALK, 100 uM galactose, 20 mM HEPES pH8.0, 5 mM MgCl2, 60 mM NaCl, 1 mM DTT, 0.01% BSA final concentration) was then added using the FRD yielding a total kinase reaction volume of 4 uL/ well. After 1 hour of room temperature incubation, 4 uL Kinase-Glo Plus reagent was added for a final assay volume of 8 uL/ well. Luminescence was detected with the ViewLux plate reader (Perkin Elmer, Waltham, MA) after 10 min incubation using a 1 sec exposure time and 2x binning.
For `COc1cccc(NC(=O)C(=O)c2cn(CC(=O)N3CCOCC3)c3ccccc23)c1`, the “activity change, negative = inhibition” value was 0.368%. With `CCOC(=O)C1CCCN(CCSc2ccc(C)cc2)C1` (centres undefined) the “activity change, negative = inhibition” value was -3.07%. With `O=C(Nc1ccc(S(=O)(=O)NCC2CCCO2)cc1)c1ccc(F)cc1` (centres undefined) the “activity change, negative = inhibition” value was -2.11%. In the case of `Cc1ccccc1NC(=S)NC(=O)Cc1ccc(Cl)cc1`, the “activity change, negative = inhibition” value was 7.47%. With `COCCN1CCN(C(=O)c2cc(COc3ccc(F)cc3Cl)on2)CC1` the “activity change, negative = inhibition” value was 5.12%. In the case of `COc1ccc(N(C(=O)c2snc(C(N)=O)c2N)C(C(=O)NC2CCCC2)c2ccc(C)o2)c(OC)c1` (centres undefined), the “activity change, negative = inhibition” value was -1.02%. For `O=C(CCl)NNc1nc(-c2ccccc2)c2cc(Cl)ccc2n1`, the “activity change, negative = inhibition” value was 0.907%. With `CCOC(=O)Nc1ccc2c(c1)N(C(=O)CCCl)c1ccccc1[S@]2=O` the “activity change, negative = inhibition” value was -2.31%. With `NC(=O)CSc1nnc(NC(=O)c2ccc(Br)o2)s1` the “activity change, negative = inhibition” value was 3.28%. In the case of `CN(C(=O)CCN1C(=O)/C(=C/c2ccccc2F)SC1=S)C1CCS(=O)(=O)C1` (centres undefined), the “activity change, negative = inhibition” value was 7.27%. `O=C(CC(n1cncn1)C(Cl)(Cl)Cl)c1ccc([N+](=O)[O-])cc1` (centres undefined) was tested, and the “activity change, negative = inhibition” value was 1.45%. With `Cc1ccc(NC(=O)CSc2cccc3cccnc23)c(C)c1` the “activity change, negative = inhibition” value was -1.71%. For `Cc1ccc(/C=N/NC(=O)c2cc3ccccc3cc2O)o1`, the “activity change, negative = inhibition” value was 0.24%. In the case of `COc1ccc(OCc2cc(C(=O)N3CCCC3)no2)c2ccccc12`, the “activity change, negative = inhibition” value was -7.05%. For `COc1ccccc1C(=O)NC(=S)Nc1ccccc1N1CCCCC1`, the “activity change, negative = inhibition” value was -4.03%. With `COc1ccc([N+](=O)[O-])cc1N(CC(=O)Nc1ccccc1C(=O)N1CCOCC1)S(C)(=O)=O` the “activity change, negative = inhibition” value was 2.62%. With `COc1cccc(C(=O)N/N=C(\C)c2cccc(NC(=O)c3ccc(F)cc3)c2)c1OC` the “activity change, negative = inhibition” value was -11.7%. With `Oc1ccccc1-c1cc(-c2ccc(Cl)cc2)n[nH]1` the “activity change, negative = inhibition” value was -6.23%. With `CCSc1nc2sc3c(c2c(=O)n1-c1ccc(C)cc1)CCN(C)C3` the “activity change, negative = inhibition” value was -3.96%. `COc1ccc(NCCc2ccccn2)cc1` was tested, and the “activity change, negative = inhibition” value was -1.27%. `Cc1ccc(NS(=O)(=O)c2ccc3c(c2)oc(=O)n3C)c(C)c1` was tested, and the “activity change, negative = inhibition” value was 2.68%. `O=C(Nc1cccc(Cl)c1Cl)c1ccccc1NC(=O)C1CC=CCC1C(=O)O` (centres undefined) was tested, and the “activity change, negative = inhibition” value was -4.93%. `S=C(Nc1ccc(Cl)cc1Cl)N1CCCC1` was tested, and the “activity change, negative = inhibition” value was 0.847%. In the case of `O=C(Nc1ccnn1C1CCN(Cc2cccc(OCCO)c2)CC1)C1CCCC1`, the “activity change, negative = inhibition” value was 3.25%. `CC(C)(C)c1ccc(Cn2nnc3c(=O)[nH]c(C4CCCN(C(=O)c5ccco5)C4)nc32)cc1` (centres undefined) was tested, and the “activity change, negative = inhibition” value was -1.13%. `CCc1ccccc1OCC(=O)Nc1ccc2c(c1)OCCO2` was tested, and the “activity change, negative = inhibition” value was 13.3%. In the case of `O=[N+]([O-])c1ccc2c(c1)Nc1nc3ccccc3nc1N2`, the “activity change, negative = inhibition” value was 6.04%. In the case of `CC1CN(C(=O)CCC(=O)NCCCN2CCC(Cc3ccccc3)CC2)c2cc(Cl)ccc2O1` (centres undefined), the “activity change, negative = inhibition” value was -0.958%. In the case of `Cc1ccc(CSc2nsc(C)c2C#N)cc1`, the “activity change, negative = inhibition” value was -1.65%. In the case of `CC(=O)c1ccc(NC(=O)c2sc3nc4n(c(=O)c3c2C)CCCCC4)cc1`, the “activity change, negative = inhibition” value was 3.59%. `CC(C)=CCN1CCN(CCCc2ccccc2)CC1CCO` (centres undefined) was tested, and the “activity change, negative = inhibition” value was 3.23%. In the case of `O=C(Nc1ccc(C2CC2(Cl)Cl)cc1)c1cccc([N+](=O)[O-])c1` (centres undefined), the “activity change, negative = inhibition” value was 0.976%. `COc1ccccc1/C=C/C(=O)NC(=S)N1CCOCC1` was tested, and the “activity change, negative = inhibition” value was -1.25%. In the case of `COC(=O)c1ccc(COc2ccc(/C=C/C(=O)c3ccc(OC)c(CSCC(=O)O)c3)cc2OC)cc1`, the “activity change, negative = inhibition” value was -6.55%. In the case of `COc1ccc(NC(=O)CCCC2CCCCC2)c(OC)c1`, the “activity change, negative = inhibition” value was -2.48%. With `O=c1c2ccccc2ncn1CCCCOc1ccccc1F` the “activity change, negative = inhibition” value was 1.26%. With `Brc1ccccc1/C=N/Nc1nc2ccccc2o1` the “activity change, negative = inhibition” value was -2.18%. With `COc1ccc(OC)c(NC(=O)Cc2cccs2)c1` the “activity change, negative = inhibition” value was -3.6%. `CC(CN1CCOCC1)OC(=O)c1ccc(C(C)(C)C)cc1` (centres undefined) was tested, and the “activity change, negative = inhibition” value was 5.88%. In the case of `O=C(CNC(=O)c1ccc(F)cc1)c1ccccc1`, the “activity change, negative = inhibition” value was 7.94%. In the case of `CCOC(=O)C(Cc1ccc(N)cc1)N1C(=O)c2ccccc2C1=O` (centres undefined), the “activity change, negative = inhibition” value was -2.49%. For `COc1ccccc1N1CCN(/N=C/c2ccc(O)cc2O)CC1`, the “activity change, negative = inhibition” value was 0.0195%. `CC(=O)N[C@@H](C)C(=O)N1CCC(n2nccc2NC(=O)CCCc2ccccc2)CC1` was tested, and the “activity change, negative = inhibition” value was -8.5%. With `COc1ccc(C(=O)NCCSc2ccccc2C)cc1` the “activity change, negative = inhibition” value was 2.87%. With `CCOCc1nnc(NC(=O)CCS(=O)(=O)Cc2ccccc2)s1` the “activity change, negative = inhibition” value was 17.2%. For `CCC(=O)Nc1ccc(-c2ccc(N3CCCCC3)nn2)cc1`, the “activity change, negative = inhibition” value was 6.79%. `COc1ccc(-c2csc3ncnc(N4CCN(S(=O)(=O)c5ccccc5C#N)CC4)c23)cc1` was tested, and the “activity change, negative = inhibition” value was -1.81%. `CC(=O)Nc1ccc(S(=O)(=O)Nc2cc(C)cn(Cc3ccc(C)cc3)c2=O)cc1` was tested, and the “activity change, negative = inhibition” value was -2.01%. For `COc1ccc(CN2CCCC(N3CCc4ccccc4C3)C2)c(O)c1` (centres undefined), the “activity change, negative = inhibition” value was 3.61%. `CC1CCN(S(=O)(=O)c2ccc3c(c2)n(C)c(=O)n3C)CC1` was tested, and the “activity change, negative = inhibition” value was 1.48%. For `Cc1ccccc1Nc1nc(-c2cccnc2)cs1`, the “activity change, negative = inhibition” value was 4.19%. For `CC1=NN(C(N)=S)C(=O)C1N=Nc1cc(Cl)ccc1Cl` (centres undefined), the “activity change, negative = inhibition” value was -1.93%. In the case of `CC(C)(C)c1ccc(SCCc2ccncc2)cc1`, the “activity change, negative = inhibition” value was 2.38%. For `O=C(/C=C/c1ccc([N+](=O)[O-])o1)NNC(=O)c1ccc(F)cc1`, the “activity change, negative = inhibition” value was 4.88%. With `CC(C)(C)C(=O)NC1CC2CCCC(C1)N2C(=O)Nc1ccccc1F` (centres undefined) the “activity change, negative = inhibition” value was -7.57%. In the case of `Cc1cc(C)c2nc(N(CCN(C)C)C(=O)/C=C/c3cccs3)sc2c1`, the “activity change, negative = inhibition” value was 0.912%. For `COc1ccc(C(=O)O/N=C(\N)c2ccccn2)cc1[N+](=O)[O-]`, the “activity change, negative = inhibition” value was 4.35%. In the case of `CS(=O)(=O)N1CCN(C(=O)CSc2ccccc2)CC1`, the “activity change, negative = inhibition” value was 1.25%. In the case of `CCC(C)c1ccc(NC(=S)N2CCCC2)cc1` (centres undefined), the “activity change, negative = inhibition” value was -5.24%. `O=C(CN1CCN(c2cccc(Cl)c2)CC1)Nc1ccc(S(=O)(=O)N2CCOCC2)cc1` was tested, and the “activity change, negative = inhibition” value was 6.53%. With `CCc1ccccc1NC(=O)c1ccc2snnc2c1` the “activity change, negative = inhibition” value was 3.35%. For `CN(c1ccc(O)cc1)c1nc(-c2cccnc2)cs1`, the “activity change, negative = inhibition” value was 4.72%. For `Cc1ccc(C(=O)Nc2nnc(C3=COCCO3)o2)cc1C`, the “activity change, negative = inhibition” value was 1.42%. With `CCN1CCN(c2sc(S(C)(=O)=O)nc2S(=O)(=O)c2ccc(Cl)cc2)CC1` the “activity change, negative = inhibition” value was -4.5%.
